Experimental data from ChEMBL document CHEMBL4513146, “CO-ADD screening of Karazin Kharkiv National University (Ukraine) compounds”.
Entries with a potency or affinity are not part of this list.

How the values were obtained:
[1] = test system: Staphylococcus aureus; conditions: Concentration 32 ug.mL-1;; ASSAY_TEST Inhibition of Bacterial Growth; detection method Absorption (OD600); MEDIA CAMHB; plate type 384well; NBS; CORNING #3640; time 18 hr
[2] = test system: Escherichia coli; conditions: Concentration 32 ug.mL-1;; ASSAY_TEST Inhibition of Bacterial Growth; detection method Absorption (OD600); MEDIA CAMHB; plate type 384well; NBS; CORNING #3640; time 18 hr

Row | Structure (SMILES) | Inhibition [1] [%] | Inhibition [2] [%]
1 | COc1ccc(NC(=O)Cn2nc3nc(Nc4ccc(F)cc4)ccn3c2=O)cc1Cl | 5.78 | -9.75
2 | Cc1ccc(Cl)cc1NC(=O)CSc1nnc2ccc(C(=O)Nc3cccc(F)c3)cn12 | 14.11 | 0.94
3 | O=S(=O)(c1cccn2cnnc12)N(Cc1cccc(F)c1)c1cccc(Cl)c1 | 6.21 | -7.43
4 | CCC(C)NC(=O)c1ccc2c(=O)n(CCC(C)C)c3nn(CC#N)c(=O)n3c2c1 (centres undefined) | 11.05 | -1.24
5 | Cc1ccc(Oc2nccn3c(=O)n(CC(=O)Nc4cccc(Br)c4)nc23)cc1 | 4.81 | -7.18
6 | O=C(Cn1nc2ccc(SCc3ccc(Cl)cc3)nn2c1=O)NC1CCCCC1 | 0.02 | -9.74
7 | Cc1c(Cl)cccc1-n1ccn2c(=O)n(Cc3ccccc3Cl)nc2c1=O | -12.86 | -11.83
8 | COc1ccc(CNC(=O)CCc2nnc3c(N4CCCCC4)nc4ccccc4n23)cc1OC | 16.6 | 2.89
9 | COc1ccccc1-n1ccn2c(SCC(=O)Nc3ccc4c(c3)OCCO4)nnc2c1=O | 18.21 | -1.11
10 | CCC(Sc1nnc2c(=O)n(-c3ccc(C)c(C)c3)ccn12)C(=O)Nc1ccccc1C (centres undefined) | 13.17 | -4.12
11 | O=C(Cn1nc2c3cc(-c4ccc(F)cc4)nn3ccn2c1=O)Nc1ccc2c(c1)OCCO2 | 10.64 | 1.96
12 | COc1ccc(NC(=O)CSc2nnc3c(=O)n(-c4ccccc4OC)ccn23)cc1Cl | 16.85 | -0.75
13 | COc1ccc2[nH]cc(C(=O)CSc3nnc4c(=O)n(-c5ccc(C)c(C)c5)ccn34)c2c1 | 17.24 | -2.44
14 | COc1ccc(-c2cc3c4nn(CC(=O)Nc5cc(C)ccc5C)c(=O)n4ccn3n2)cc1 | 3.16 | 2.02
15 | Cn1c(=O)c2sccc2n2c(=O)n(CCOc3ccccc3)nc12 | -2.74 | -12.23
16 | COc1cccc(-n2ccn3c(SCC(=O)N4CCN(c5ccc(F)cc5)CC4)nnc3c2=O)c1 | 6.4 | -17.03

Row | Structure (SMILES) | Inhibition [1] [%] | Inhibition [2] [%]
17 | COc1ccccc1N1CCN(C(=O)Cn2nc3c(Sc4cccc(C)c4)nccn3c2=O)CC1 | 5.8 | -4.78
18 | O=C(Cn1nc2c(N3CCOCC3)nccn2c1=O)NCc1cc(F)cc(F)c1 | 7.03 | -4.76
19 | O=C(CCc1nnc2c(N3CCCCC3)nc3ccccc3n12)NCc1ccc(Cl)cc1 | 12.63 | 0.78
20 | Cc1cccc(N(Cc2ccccc2)S(=O)(=O)c2cccn3c(C)nnc23)c1 | 19.49 | -3.05
21 | CCc1ccc(Cn2c(=O)c3sccc3n3c(SCc4cccc(C(F)(F)F)c4)nnc23)cc1 | 5.26 | -0.8
22 | COC(=O)c1ccccc1NC(=O)Cn1nc2c3cc(-c4ccc(OC)cc4)nn3ccn2c1=O | 11.07 | 4.87
23 | Cc1ccc2c(c1)N(C(=O)Cn1nc3ccc(Sc4ccccc4)nn3c1=O)CCO2 | 5.63 | 2.06
24 | O=S(=O)(c1ccc2nncn2c1)N(Cc1cc(F)cc(F)c1)c1cccc(F)c1 | 5.24 | -5.68
25 | Cc1oc(-c2ccccc2)nc1CSc1nc2ccccc2n2c(C)nnc12 | 4.04 | 4.8
26 | Cc1nnc2c(=O)n(CC(=O)Nc3cccc(Cl)c3)c3ccccc3n12 | 13.08 | 5.41
27 | Cc1cc(C)c(NC(=O)Cn2nc3ccc(Sc4cccc(F)c4)nn3c2=O)c(C)c1 | 3.74 | -5.92
28 | CCc1cccc(NC(=O)Cn2nc3nc(N4CCCCCC4)ccn3c2=O)c1 | 0.41 | -5.25
29 | O=C(Cn1nc2c(N3CCSCC3)nc3ccccc3n2c1=O)Nc1ccc(Br)cc1 | -2.29 | -4.32
30 | CCOC(=O)c1cccc(NC(=O)Cn2nc3c4cc(-c5ccc(C)c(C)c5)nn4ccn3c2=O)c1 | -12.42 | -16.13
31 | Cc1cccc(NC(=O)Cn2nc3c4cc(-c5ccc(F)cc5)nn4ccn3c2=O)c1C | -2.18 | -5.27
32 | O=S(=O)(c1cccn2cnnc12)N(Cc1ccc(F)cc1)c1ccc(F)c(F)c1 | 8.71 | -1.75
